Where “and” joins values, the source holds several entries; their conditions need not be identical. Equal entries are not always repeated. Results filed as inconclusive are left out. Calls of active or inactive are those of the source. The call rests on the fitted dose curve; in most records, active means well fitted curve in the direction sought with a large enough effect; inconclusive means small, poorly fitted or top-dose-only effect, or another doubt; inactive means no such curve, though single readings can be large; an effect the other way counts as inactive or inconclusive.
Legend:
[1] = molecular target: Cellular tumor antigen p53 (Homo sapiens) (UniProt P04637); test: Primary qHTS for small molecule compounds that upregulate eGFP-tagged delta133p53alpha (in N-terminal) cells. (AID 2060322); conditions: NCI-H358 eGFP-delta133p53alpha fluorescence, 24 h; activation: stronger effect = higher value; further: nearly all actives have a fitted effect of over 75% in size; further: potency means the concentration at half of the fitted maximal effect;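 on activation: series mostly up to about 56 µM; 0% = DMSO vehicle and 100% = reference activator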
Cellular tumor antigen p53 (Homo sapiens), sequence (P04637 whole entry, looked up): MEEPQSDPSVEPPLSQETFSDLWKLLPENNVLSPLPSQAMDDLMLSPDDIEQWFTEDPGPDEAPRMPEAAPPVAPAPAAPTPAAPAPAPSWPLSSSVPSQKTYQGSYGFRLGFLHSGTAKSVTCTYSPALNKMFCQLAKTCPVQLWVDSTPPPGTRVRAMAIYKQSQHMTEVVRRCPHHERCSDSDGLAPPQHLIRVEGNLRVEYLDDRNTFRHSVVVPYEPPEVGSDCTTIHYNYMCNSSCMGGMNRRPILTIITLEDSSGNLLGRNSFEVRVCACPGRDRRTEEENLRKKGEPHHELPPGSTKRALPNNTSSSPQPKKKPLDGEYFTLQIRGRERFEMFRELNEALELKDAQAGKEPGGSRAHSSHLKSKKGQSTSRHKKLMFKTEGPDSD
Method in brief: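 NCI-H358 cells pre-induced 24 h with 10 ng/ml doxycycline to express N-terminal eGFP-delta133p53alpha, then dosed 24 h at 37C without doxycycline; fixed, Hoechst-stained, GFP intensity by laser scanning cytometry, normalized to DMSO (0%) and 57.5 uM 5-azacytidine (100%).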

[2] = molecular target: Aldehyde dehydrogenase, mitochondrial (Homo sapiens) (UniProt P05091); test: qHTS for Inhibitors of the Aldehyde Dehydrogenase Family (ALDH2) Primary screen (AID 2061308);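 further: plate controls were vehicle for no effect and reference inhibitor for full effect; nearly all actives have a fitted effect of over 55% in size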
[3] = molecular target: Retinaldehyde dehydrogenase 3 (Homo sapiens) (UniProt P47895); test: qHTS for Inhibitors of the Aldehyde Dehydrogenase Family (ALDH1A3) Validation screen (AID 2061312); further: on the % scale 0 is the no-effect control and ±100 the full control effect; nearly all actives have a fitted effect of over 45% in size
[4] = molecular target: Retinaldehyde dehydrogenase 3 (Homo sapiens) (UniProt P47895); test: qHTS for Inhibitors of the Aldehyde Dehydrogenase Family (ALDH1A3) Primary screen (AID 2061315);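 further: plate controls were DMSO vehicle for no effect and reference inhibitor for full effect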
[5] = BET inhibitor-based combinations targeting novel dependencies in MECOM-rearranged (r) AML: SET-2 cell line (AID 2202231); conditions: SET-2 AML cells viability, CellTiter-Glo luminescence, 48 h; viability: stronger effect = lower value, concentration not given here; further: nearly all actives have a fitted effect of over 35% in size; further: potency means the concentration at half of the fitted maximal effect;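 on viability: plate controls were DMSO treated cells for no effect and wells without cells for full effect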
Method in brief: (§1)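 Cells were plated at 500 per well and exposed to an 11-point dose series of each drug for 48 hr. Viability was measured by CellTiter-Glo luminescence, normalized to DMSO and empty-well controls, and summarized as AUC and per-cell-line Z-AUC.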

[6] = BET inhibitor-based combinations targeting novel dependencies in MECOM-rearranged (r) AML: OCI-AML3 cell line (AID 2202232); conditions: Potency: OCI-AML3 viability; further: nearly all actives have a fitted effect of over 35% in size; further: potency means the concentration at half of the fitted maximal effect
Method in brief: as §1

[7] = BET inhibitor-based combinations targeting novel dependencies in MECOM-rearranged (r) AML: MV-4-11 cell line (AID 2202233); further: nearly all actives have a fitted effect of over 45% in size; further: potency means the concentration at half of the fitted maximal effect
Method in brief: (§2)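 Activity is given as area under the curve and as Z-AUC, mean-centred within each cell line. It comes from 11-point dose curves normalized to DMSO and empty wells. CellTiter-Glo luminescence was read after 48 hr drug exposure of 500 cells/well.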

[8] = BET inhibitor-based combinations targeting novel dependencies in MECOM-rearranged (r) AML: HNT-34 cell line (AID 2202234); further: nearly all actives have a fitted effect of over 35% in size; further: potency means the concentration at half of the fitted maximal effect
Method in brief: as §2

[9] = BET inhibitor-based combinations targeting novel dependencies in MECOM-rearranged (r) AML: UCSD-AML1 cell line (AID 2202235); further: nearly all actives have a fitted effect of over 40% in size; further: potency means the concentration at half of the fitted maximal effect
Method in brief: as §2

[10] = BET inhibitor-based combinations targeting novel dependencies in MECOM-rearranged (r) AML: AML-191 cell line (AID 2202236; further: nearly all actives have a fitted effect of over 35% in size; further: potency means the concentration at half of the fitted maximal effect)
Method in brief: as §1

[11] = BET inhibitor-based combinations targeting novel dependencies in MECOM-rearranged (r) AML: AML-194 cell line (AID 2202237; further: nearly all actives have a fitted effect of over 40% in size; further: potency means the concentration at half of the fitted maximal effect)
Method in brief: as §1

O=C(Nc1ncc(-c2cc(C(F)F)nn2-c2c(Cl)cccc2Cl)s1)C1CC1
inactive: activation [1] 7.16% | Potency [2] | Potency [3] | Potency [4]
active: Potency [5] 1.05 µM | Potency [6] 0.833 µM | Potency [7] 1.05 µM | Potency [8] 0.742 µM | Potency [9] 0.833 µM | Potency [10] 0.934 µM | Potency [11] 0.742 µM

Cc1nc(Nc2n[nH]c3c2CN(C(=O)N[C@H](CN(C)C)c2ccccc2)C3(C)C)c2sccc2n1
inactive: Potency [2] | Potency [3] | Potency [4]
active: Potency [1] 10.7 µM | Potency [5] 1.48 µM | Potency [6] 0.468 µM | Potency [7] 0.0235 µM | Potency [8] 1.18 µM | Potency [9] 0.148 µM | Potency [10] 1.18 µM | Potency [11] 1.66 µM

O=C(O)CCn1c2c(c3ccccc31)C[C@H](NS(=O)(=O)c1ccc(F)cc1)CC2
inactive: activation [1] 0.565% and -1.83% and 6.68% | Potency [2] | Potency [3] | Potency [4] | viability [5] 105% | Potency [6] | Potency [7] | Potency [8] | Potency [9] | Potency [10] | Potency [11]

O=C(NCC1(c2nc(-c3ccccc3)cs2)CCOCC1)c1cccc(-c2noc(C(F)(F)F)n2)c1
inactive: activation [1] 1.43% | Potency [2] | Potency [3] | Potency [4]

CC(C)OC(=O)C1=CN(C(=O)c2ccc(F)c(F)c2)CC(C)(C)c2c1[nH]c1ccccc21
inactive: activation [1] -3.85% and 0.955% | Potency [2] | Potency [3] | Potency [4] | viability [5] 109% | Potency [6] | Potency [7] | Potency [8] | Potency [9] | Potency [10] | Potency [11]

Fc1ccc2[nH]ccc2c1-c1nc(N2CCOCC2)c2sc(CN3CCN(CC4CC4)CC3)cc2n1
active: Potency [5] 23.5 µM | Potency [6] 11.8 µM | Potency [7] 14.8 µM | Potency [8] 18.6 µM | Potency [9] 16.6 µM | Potency [10] 10.5 µM | Potency [11] 8.33 µM
inactive: activation [1] 22% | Potency [2] | Potency [3] | Potency [4]

CC1COC2(CCN(c3nc(=O)c4cc(C(F)(F)F)cc([N+](=O)[O-])c4s3)CC2)O1 (stereo unspecified)
inactive: activation [1] -5.81% and -10.5% | Potency [2] | Potency [3] | Potency [4] | viability [5] 104% | Potency [6] | Potency [7] | Potency [8] | Potency [9] | Potency [10] | Potency [11]

Nc1ncnc2c1c(-c1cnc3[nH]ccc3c1)nn2C1CCCC1
inactive: Potency [2] | Potency [3] | Potency [4]
active: Potency [1] 26.9 µM | Potency [5] 3.72 µM | Potency [6] 4.17 µM | Potency [7] 1.66 µM | Potency [8] 0.417 µM | Potency [9] 0.372 µM | Potency [10] 2.95 µM | Potency [11] 1.86 µM

CC(C)CNc1ccnc(NCc2csc(-c3ccccc3)n2)n1
active: Potency [5] 11.8 µM | Potency [6] 8.33 µM | Potency [7] 8.33 µM | Potency [8] 5.9 µM | Potency [9] 5.25 µM | Potency [10] 16.6 µM | Potency [11] 16.6 µM
inactive: activation [1] 18.4% and 19.6% | Potency [2] | Potency [3] | Potency [4]

CCC(C)(Oc1ccc(C2(c3ccc(OC(C)(CC)C(=O)O)cc3)CCCCC2)cc1)C(=O)O (stereo unspecified)
inactive: activation [1] -25.7% and 13.4% | Potency [2] | Potency [3] | Potency [4] | viability [5] 114% | Potency [6] | Potency [7] | Potency [8] | Potency [9] | Potency [10] | Potency [11]

CC(C)N(C[C@H]1O[C@@H](n2cnc3c(N)ncnc32)[C@H](O)[C@@H]1O)C1CC(CCc2nc3ccc(C(C)(C)C)cc3[nH]2)C1 (stereo partly specified)
active: Potency [7] 6.61 µM
inactive: activation [1] 15.8% and 10% | Potency [2] | Potency [3] | Potency [4] | viability [5] 125% | Potency [6] | Potency [8] | Potency [9] | Potency [10] | Potency [11]

COc1cc2c(Nc3cc(F)c(Cl)c(Cl)c3)ncnc2cc1OCC1CCCN(C)CCC1
inactive: Potency [2] | Potency [3] | Potency [4]
active: Potency [1] 23.9 µM

CC(C)(N)C(=O)N[C@H](COCc1ccccc1)C(=O)N1CCC2(CC1)CN(S(C)(=O)=O)c1ccccc12
active: Potency [6] 11.8 µM | Potency [7] 10.5 µM
inactive: activation [1] 18.6% and 11% | Potency [2] | Potency [3] | Potency [4] | viability [5] 104%

CCCCc1oc2ccc(NS(C)(=O)=O)cc2c1C(=O)c1ccc(OCCCN(CCCC)CCCC)cc1
inactive: activation [1] 2.56% | Potency [2] | Potency [3] | Potency [4]
active: Potency [5] 18.6 µM | Potency [6] 14.8 µM | Potency [7] 10.5 µM | Potency [8] 11.8 µM | Potency [9] 10.5 µM | Potency [10] 10.5 µM | Potency [11] 10.5 µM

From PubChem BioAssay (NCATS)
